Source: PubChem (National Center for Advancing Translational Sciences (NCATS))
Sampled rows, rich in hits. Any-hit rate of the full collection: about 5.7%.
BAZ2B inh – qHTS Assay for Inhibitors of BAZ2B. Bromodomain adjacent to zinc finger domain protein 2B (Homo sapiens), Q9UIF8. AlphaScreen BAZ2B-H3K14Ac peptide displacement. Potency, µM (doses to about 114 µM), hits mostly inhibitors. 360,000 compounds, 4.4% hits. AID 504333, 2011; also: nearly all actives have a fitted effect of over 60% in size
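AlphaScreen displacement: compounds (up to 110uM) incubated 30 min at room temperature with a preformed 50 nM BAZ2B/50 nM biotinylated H3K14Ac peptide complex in PBS pH 7.4 with Tween-20. Donor and acceptor beads at 10 ug/mL final added, 20 min light-protected before reading.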
L3MBTL1 block – qHTS Assay for the Inhibitors of L3MBTL1; AlphaScreen L3MBTL1–H3K9me1 peptide binding; Potency, µM (doses to about 57.1 µM), most hits filed as inhibitors; AID 485360, 2010; Lethal(3)malignant brain tumor-like protein 1 (Homo sapiens), Q9Y468; 230,000 compounds, 0.66% hits; also: nearly all actives have a fitted effect of over 60% in size
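Displacement of a biotinylated histone H3(1-15) peptide monomethylated at Lys9 (75 nM) from L3MBTL1 (50 nM) was measured by AlphaScreen after a 30 min room-temperature compound incubation; cefsulodin titration served as intraplate control.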
KDM4E inh – qHTS Assay for Inhibitors of Human Jumonji Domain Containing 2E (JMJD2E). Lysine-specific demethylase 4E (Homo sapiens), B2RXH2. JMJD2E catalytic domain, FDH-coupled NADH fluorescence (FDH is formaldehyde dehydrogenase). Potency, µM (top dose mostly 57.1 µM), usual class: inhibitors. 230,000 compounds, 1.6% hits; active = well fitted inhibition curve with a large enough effect, not every such curve was filed as active; inconclusive = small, poorly fitted or top-dose-only effect, or another doubt; inactive = no such curve, though single readings can be large or run the other way; also: nearly all actives have a fitted effect of over 50% in size
HP1b chromo inh – HTS for Inhibitors of HP1-beta Chromodomain Interactions with Methylated Histone Tails. AlphaScreen HP1-beta / biotin-H3K9me3 peptide binding. Chromobox protein homolog 1 (Homo sapiens), P83916. Potency, µM (doses to about 114 µM), most hits filed as inhibitors. AID 540317, 2011. 390,000 compounds, 0.56% hits; also: nearly all actives have a fitted effect of over 70% in size
Target sequence (P83916 whole entry, looked up): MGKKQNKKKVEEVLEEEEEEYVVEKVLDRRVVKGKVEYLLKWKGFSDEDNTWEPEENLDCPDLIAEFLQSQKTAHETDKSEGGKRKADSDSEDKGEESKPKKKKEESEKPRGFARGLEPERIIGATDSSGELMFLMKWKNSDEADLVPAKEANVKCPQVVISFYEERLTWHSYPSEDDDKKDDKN
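AlphaScreen: HP1-beta (50 nM) preformed 30 min with biotin-H3(1-18)K9me3 peptide (50 nM) in PBS pH 7.4, 0.01% Tween-20. Compound added for 30 min at RT, then streptavidin donor/nickel chelate acceptor beads (10 ug/mL) for 30 min.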
PI5P4Ka inh – qHTS for Inhibitors of phosphatidylinositol 5-phosphate 4-kinase (PI5P4K). Phosphatidylinositol 5-phosphate 4-kinase type-2 alpha (Homo sapiens), P48426. PI5P4Kalpha enzyme, ADP-Glo luminescence, 60 min; stronger effect = lower value. max response, %. 330,000 compounds, 1.2% hits. AID 652105, 2013; active = max response of -50% or lower; inconclusive = between -30% and -50%; inactive = -30% or higher; also: value at the top dose of about 77 µM
Target sequence (P48426 whole entry, looked up): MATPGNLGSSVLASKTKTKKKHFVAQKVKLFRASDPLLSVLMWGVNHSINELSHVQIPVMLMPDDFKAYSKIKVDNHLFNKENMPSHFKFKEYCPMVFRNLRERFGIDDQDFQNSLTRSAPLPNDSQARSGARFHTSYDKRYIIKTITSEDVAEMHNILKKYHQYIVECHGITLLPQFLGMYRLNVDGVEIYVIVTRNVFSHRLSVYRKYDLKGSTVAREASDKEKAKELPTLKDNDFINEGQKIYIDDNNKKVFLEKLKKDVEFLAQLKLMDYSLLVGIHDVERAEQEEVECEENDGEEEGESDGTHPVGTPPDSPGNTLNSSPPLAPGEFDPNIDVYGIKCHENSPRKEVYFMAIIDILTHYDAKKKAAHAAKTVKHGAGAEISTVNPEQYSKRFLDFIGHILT
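Luminescence from ADP-Glo served as readout of PI5P4Kalpha activity in a qHTS format. Reaction: enzyme, substrate, compound, ATP at 5 microM final, 60 min at RT.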
JMJD2A Tudor – qHTS Assay for Inhibitors of JMJD2A-Tudor Domain | Potency, µM (top dose mostly 114 µM), hits mostly inhibitors | 390,000 compounds, 4.4% hits | AlphaScreen JMJD2A-Tudor / H3K4me3 peptide binding | AID 504339, 2011 | Lysine-specific demethylase 4A (Homo sapiens), O75164; also: nearly all actives have a fitted effect of over 50% in size
Hits are given with their value; - = inactive; ? = inconclusive; . = no result given; [ ] = another dose, or the depositor's remark. Unless noted, calls follow the shape of the dose curve; as a rule, active = well fitted inhibition curve with a large enough effect; inconclusive = small, poorly fitted or top-dose-only effect; inactive = no such curve, though single readings can be large or run the other way.

SMILES | BAZ2B inh | L3MBTL1 block | KDM4E inh | HP1b chromo inh | PI5P4Ka inh | JMJD2A Tudor
CCCCc1nc2sc3c(=O)[nH]cnc3c2c2c1CCCC2 | - | - | - | - | - | -
Cc1ccc(C)c(S(=O)(=O)N2CCN(C(=O)[C@@H]3CCCN3C(=O)c3cccs3)CC2)c1 | - | - | . | - | - | -
CCc1ccc2oc(-c3ccc(OC)cc3)cc(=Nc3cccc(C(=O)O)c3)c2c1 | - | . | ? | - | - | 14µM
CC1(C)CC(NC(=O)c2c(N)no[n+]2[O-])CC(C)(C)N1 | - | . | - | - | - | -
Cc1ccsc1C(=O)N1CCCC1(C)C(=O)NCC(C)C (stereo unspecified) | . | . | . | . | - | .
CC1CCC2C(C1)Nc1c(C(=O)O)cccc1C2(C)C (stereo unspecified) | 79.4µM | - | ? | - | - | -
Cc1c(C(=O)N2CCc3ccccc32)oc2ccccc12 | - | - | - | - | - | -
CCOC(=O)Oc1c(OC)cc(C(=O)O[C@@H]2C[C@@H]3CN4CCc5c([nH]c6cc(OC)ccc56)[C@H]4C[C@@H]3[C@H](C(=O)OC)[C@H]2OC)cc1OC | ? | - | . | - | - | ?
O=C(COc1ccc([N+](=O)[O-])cc1)NCc1cccnc1 | - | - | - | - | - | -
COc1ccc(CNC(=O)CN(C(=O)CCC(=O)Nc2ccccn2)c2ccc(C)cc2)cc1 | - | . | . | - | - | 56µM
C/C(=N\NC(N)=O)C1CC(CC(C)C)C(=O)O1 (stereo unspecified) | - | - | - | - | - | -
CN1Cc2c(N3CCOCC3)nc3sc(C(=O)c4ccccc4)c(N)c3c2CC1(C)C | ? | - | ? | - | - | 45µM
COC(=O)c1ccccc1NC1=C/C(=N\S(=O)(=O)c2ccc(C(=O)O)cc2)c2ccccc2C1=O | 8.9µM | . | . | 16µM | ? | 20µM
O=C(NCCc1ccccn1)C(F)(F)C(F)(F)C(F)(F)C(F)(F)C(F)(F)C(F)F | - | - | - | - | - | 50µM
CC(C)c1ccc(N(CC(=O)NC2CCCC2)C(=O)CCC(=O)Nc2ccccn2)cc1 | - | . | . | - | - | 50µM
CN(CCN(C)C(C)(C)C)C(=O)C(c1ccccc1)c1ccccc1 | ? | - | ? | ? | - | 20µM
COc1ccc2c(c1)c(=O)oc1cc(OCC(=O)N3CCC(C)CC3)ccc12 | ? | ? | ? | - | . | 50µM
O=C(NCC(c1ccco1)S(=O)(=O)c1ccc(Cl)cc1)c1ccc(C(F)(F)F)cc1 (stereo unspecified) | - | . | . | - | . | -
CC1CCN(C(=O)CN2c3cccc4cccc(c34)S2(=O)=O)CC1 | - | - | . | - | - | -
O=C(CN(CC1CCCO1)C(=O)CCC(=O)Nc1ccccn1)NCC1CCCO1 (stereo unspecified) | - | - | - | - | - | -
CCOc1ccc(/C(O)=C2/C(=O)C(=O)N(CC3CCCO3)C2c2ccco2)cc1 (stereo unspecified) | - | ? | - | - | - | 79µM
Fc1ccc(CNc2nc3c(-c4ccc(F)cc4)nnn3c3ccccc23)cc1 | - | . | . | - | . | -
NNc1ncnc2c1cnn2-c1ccccc1 | 28µM | . | ? | - | - | 50µM
O=C(CSc1nc2ncc(Cl)cc2[nH]1)NCC(=O)Nc1ccc(F)c(F)c1F | - | - | - | - | - | -
COc1ccc2nc(-n3c(C)ccc3C)sc2c1 | ? | . | - | - | . | ?
SMILES | BAZ2B inh | L3MBTL1 block | KDM4E inh | HP1b chromo inh | PI5P4Ka inh | JMJD2A Tudor
COc1ccc(C)cc1NC(=O)c1oc2ccc(S(=O)(=O)N3CCC4(CC3)OCCO4)cc2c1C | - | . | . | - | . | -
COc1ccccc1N1CCN(/N=C/c2ccc(C(=O)O)cc2)CC1 | - | . | . | - | - | -
CNC(=O)C[C@H]1C(=O)N(CCc2ccccc2)C[C@@H]1CSC | . | . | . | . | - | .
Cc1sc2nc(SCC(=O)Nc3ccc(S(N)(=O)=O)cc3)[nH]c(=O)c2c1C | - | . | . | - | - | -
Nc1c(/C=C2\C=Nc3ccccc32)c(=O)nc2sc(CC(=O)N3CCOCC3)nn12 | - | . | . | - | -52.8 | -
COc1cc(CN2CCC(C(=O)NCCC(C)C)CC2)ccc1OCc1ccccc1 | - | - | . | ? | - | 28.2µM
Cc1cc2c(cc1C)N(C(=O)CSC1=NCCS1)C(C)(C)c1ssc(=S)c1-2 | 8.9µM | ? | - | ? | . | 6.3µM
CCOC(=O)c1ccc(-c2ccc3ncnc(NCc4cccs4)c3c2)o1 | . | . | . | . | . | -
COc1ccc(/C=C2\Sc3ccc(C(=O)NCC4CCCO4)cc3N(C)C2=O)cc1 (stereo unspecified) | - | . | . | - | - | ?
O=c1c(-c2c(O)cc(O)c3c(=O)cc(-c4ccc(O)cc4)oc23)c(-c2ccc(O)cc2)oc2cc(O)cc(O)c12 | 28µM | . | ? | - | -83 | 50µM
CCCCCn1c(CCNC(=O)c2cccc(C)c2)nc2ccccc21 | - | . | . | - | . | -
CCN(CC)S(=O)(=O)c1cccc2cc(C(=O)O)c(O)cc12 | - | - | ? | - | -67 | -
CCNC(=S)Nc1ccc2cn[nH]c2c1 | - | - | - | - | - | -
O=C(Nc1cccc(Cl)c1)C1CCCN(c2nn3cc(-c4ccc(F)cc4)nc3s2)C1 (stereo unspecified) | - | . | . | - | . | -
O=C(Cn1c(SCCOc2ccccc2Cl)nc2ccccc21)N1CCOCC1 | - | . | . | - | . | -
COc1ccc2c(c1)c(=O)oc1c(C)c(OC(C)C(=O)N[C@@H](Cc3c[nH]c4ccc(O)cc34)C(=O)O)ccc12 (stereo partly specified) | 50µM | . | . | - | - | ?
COC1OC(COC(=O)c2ccccc2)C(OC(=O)c2ccccc2)C1OC(=O)c1ccccc1 (stereo unspecified) | - | . | . | - | - | -
CC1COCC(C)N1C1=C(Cl)C(=O)c2ccccc2C1=O (stereo unspecified) | . | . | . | 12.6µM | -69.7 | 3.16µM
COc1cccc(CN2CCN(C(=O)c3cccc4ccccc34)CC2)c1 | - | - | . | ? | - | 28µM
O=C(Nc1nc2c(Cl)ccc(Cl)c2s1)C1CC1 | - | - | . | - | - | -
